This is part of a sample that, as a whole, favours compounds with a hit. Of some 83,000 tested, about 20% had one in any assay.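 How to read the values: 0–100, growth inhibition (40 = 60% inhibited); 0, no net growth; -100 to 0, cell death (-40 = 40% of starting cells died; -100 = all dead).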 Unmarked numbers belong to inactive results. The source made the active and inactive calls. How the source made its calls: active means growth percent below 10; inactive means the rest.
Test system: UACC-62 melanoma
Experiment: NCI-60 one-dose screen, 48 h (100 = growth as untreated, 0 = no growth, -100 = all killed)
Conditions: 10 µM unless noted

Structure (SMILES)	growth
Cc1ccc(-c2nc(C#N)c(S(=O)(=O)N3CCN(S(=O)(=O)c4ccc(Cl)cc4)CC3)o2)cc1	83.5%
CCOC(=O)C1=C(N)N(c2ccccc2)C2=C(C(=O)CC(C)(C)C2)C1c1ccccc1Cl (configuration not stated)	44%
Cc1ccc(C(=O)NN2C(=O)/C(=C/C=C/c3ccc([N+](=O)[O-])o3)SC2=S)cc1	-92.4% (active)
CCCS(=O)(=O)N1CCCC(C(=O)Nc2nc3ccc(NC(=O)c4ccc(F)c(OC)c4F)cc3s2)C1 (configuration not stated)	45.4%
O=C1CC(Sc2n[nH]c(-c3ccncc3)n2)C(=O)N1c1ccc(Br)cc1 (configuration not stated)	96.9%
COc1ccc(NC(=O)Nc2ccc(OCc3ccc(F)cc3)cc2)cc1	82.6%
COc1ccc(/C=C/c2nc3ccccc3n3c(-c4ccc(Cl)cc4)nnc23)cc1	81.3%
CC1(C)CC[C@]2(C(=O)O)CC[C@]3(C)C(=CCC4[C@@]5(C)C[C@@H](O)[C@@H]6OC(c7ccccc7Br)OC[C@@]6(C)C5CC[C@]43C)C2C1 (some centres not stated)	28.5%
CC(=O)OCC1OC(OC2C(COC(C)=O)OC(n3cc(COc4ccc5ccc(=O)oc5c4)nn3)C(OC(C)=O)C2OC(C)=O)C(OC(C)=O)C(OC(C)=O)C1OC(C)=O (configuration not stated)	94.2%
COc1ccc(Cc2nn(CC(=O)N/N=C/c3ccc(F)cc3)c(=O)c3c(C)noc23)cc1	44.4%
O=C(c1ccccc1)C(c1c[nH]c2ccccc12)c1c[nH]c2ccccc12	60.4%
N=C1N=C(SCc2nc3ccccc3[nH]2)NC(=O)/C1=C/c1ccc(Cl)cc1	90.3%
